Measured values as given in PubChem BioAssay (NCI).
The panel holds about 83,000 compounds, 20% with a hit somewhere; the sample as a whole holds those more often.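 96-well plates, one dose, 48 hours. Percent growth reported; active if below 10.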 Activity calls are given as the source filed them.

Tested on: CCRF-CEM leukemia
Assay: NCI-60 one-dose screen, 48 h (100 = growth as untreated, 0 = no growth, -100 = all killed)
Conditions: 10 µM unless noted
Protocol: Growth inhibition of the CCRF-CEM human tumor cell line is measured as a screen for anti-cancer activity. Cells are grown in 96 well plates and exposed to the test compound for 48 hours. Compounds are tested at a single concentration, which is 10^-5 M for most compounds. The reported endpoint is percent growth (GI% or GIPRCNT), where numbers from 0 - 100% represent growth inhibition, and numbers from -100% - 0 represent cell death. For example, a value of 40 represents 60% growth inhibition. A value of 0 means no net growth occurred over the course of the experiment. A value of -40 indicates 40% of cells at the beginning of the experiment died by the end of the experiment. A value of -100 means all cells are dead at the end of the experiment.
NCI-60 Human Tumor Cell Lines Screen was performed using the standard one-dose NCI protocol, which is described in more detail at https://dtp.cancer.gov/discovery_development/nci-60/default.htm.
Compounds with GIPRCNT values below 10 were considered active. Activity score was based on GIPRCNT using the following formula: […]
Score is 0 for GIPRCNT values of 100 or above, 50 for GIPRCNT values of 0, and 100 for GIPRCNT values of -100.

Compound | growth
CC(=O)N(CCCCCCN(C(C)=O)C(C)=O)C(C)=O | 103% [100 µM] (inactive)
O=[N+]([O-])c1c(Cl)ncnc1Cl | 99.1% (inactive)
Nc1ccc(F)c(Cl)c1F | 99.4% (inactive)
CCN(CC)CCN1CNC(=S)NC1 | 97.8% (inactive)
COc1cc(OC)c2cc(C(=O)c3ccc(C#N)cc3)c(=O)oc2c1 | 101% (inactive)
CC(=O)N(C)N=Nc1ccc(C)cc1 | 95.6% (inactive)
CC(CCC#N)(CCC#N)C(=O)c1ccccc1 | 93.3% (inactive)
CCN(CC)c1ccc2nc3ccc(N=Nc4ccc(N(C)C)cc4)cc3[n+](-c3ccccc3)c2c1 | -21% (active)
COc1ccc(NNS(=O)(=O)O)cc1 | 99.2% (inactive)
c1ccc(Oc2c3ccccc3nc3ccccc23)cc1 | 14.2% (inactive)
CC(=O)c1cccc(N(C)S(=O)(=O)c2ccc(C)cc2)c1 | 97.7% (inactive)
CCN(CC)CCCC(C)NC(=S)N/N=C(\C)c1ccccn1 (stereo not given) | 29.8% (inactive)
Cc1ccc[n+](CCC(N)=O)c1 | 90.8% (inactive)
CN(C(=S)S(=O)(=O)C12CC3CC(CC(C3)C1)C2)c1ccccc1 | 15.9% (inactive)
C=CCC(OC(C)=O)c1ccc(OC)c(OC)c1 (stereo not given) | 100% (inactive)
CC(=O)c1cc(O)ccc1O | 73.7% (inactive)
CC(=O)OC(C)c1cccc(C#N)c1 (stereo not given) | 97.7% (inactive)
O=C(Nc1c(Cl)cc(Cl)cc1Cl)ON=C1CCCCC1 | 102% (inactive)
OCC1OC(n2ccc3c2ncn2ncnc32)C(O)C1O (stereo not given) | 14.1% (inactive)
NNc1ncnc2c1ncn2C1OC(CO)C(O)C1O (stereo not given) | 72% (inactive)

Compound | growth
Cc1ccc(O)c(N)c1 | 78.7% (inactive)
Cc1cc(C(=O)NN)c(C#N)c(=O)[nH]1 | 95.9% (inactive)
Oc1ccc(CCC2CCNc3ccccc32)cc1 (stereo not given) | 69.1% (inactive)
CCCCCCCCCCCCCCCCOc1ccccc1NC(=O)CC(C)=O | 57.1% (inactive)
Clc1ccc(-c2noc(/C=C\c3ccccc3)n2)cc1 | 92.3% (inactive)
Nc1c(Br)cc(O)c2c1C(=O)c1ccccc1C2=O | 56.5% (inactive)
O=C1C=CC(=O)C2=C1CCCC2 | 18.8% (inactive)
S=C=Nc1ccc2ccccc2c1 | 106% (inactive)
O=C1NC(=O)C(c2ccccc2)O1 (stereo not given) | 101% (inactive)
Cc1[nH]nc(C(N)=O)c1[N+](=O)[O-] | 105% (inactive)
CC1CCC(C(C)(C)[N+](C)(C)C)CC1 (stereo not given) | 98.4% (inactive)
Oc1cc(O)c2c(c1)O[C@H](c1ccc(O)c(O)c1)[C@@H](O)C2 | 94.4% (inactive)
CCOC(=O)CNC | 92.3% (inactive)
CN1CCCN(C(c2ccccc2)c2ccc(Br)cc2)CC1 (stereo not given) | 96.6% (inactive)
O=C(Oc1ccccc1Cl)c1ccc(Cl)cc1Cl | 99.9% (inactive)
Oc1cccnc1CN1CCCC1 | 101% (inactive)
COC1(OC)C2(Cl)C(Cl)=C(Cl)C1(Cl)C1COCC12 (stereo not given) | 103% (inactive)
OCC(O)COc1ccc(Cl)cc1Cl (stereo not given) | 119% (inactive)
C=C(OC(C)=O)c1ccccc1 | 83.5% (inactive)
O=C(NCc1ccccc1)c1cccc([N+](=O)[O-])c1 | 90.9% (inactive)
